This is an account of results in PubChem BioAssay (NCI).

Assay [1] is described as follows: NCI Yeast Anticancer Drug Screen. Data for the rad50 strain (AID 155).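 Further: 0% = growth of vehicle-only cultures of the same strain.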 The conditions noted are these: S. cerevisiae rad50 strain growth inhibition, active compounds read high. In short, it runs like this: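 Compounds were tested on a yeast strain with an engineered DNA damage repair alteration; the reported value is growth inhibition normalised to vehicle treatment.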

Assay [2] in a line: NCI Yeast Anticancer Drug Screen. Data for the mec2-1 strain (AID 157). The note with it: S. cerevisiae mec2-1 strain, active compounds read high. In short, it runs like this: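 Readout is yeast growth inhibition, normalised to vehicle-treated controls, in the mec2-1 strain exposed to compound.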
A short description of assay [3]: NCI Yeast Anticancer Drug Screen. Data for the sgs1 mgt1 strain (AID 161).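 Further: 0% = growth of cultures given vehicle only.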 The conditions noted are these: S. cerevisiae sgs1 mgt1 strain, active compounds read high. Put shortly:
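Percent growth inhibition was derived by comparing compound-exposed mutant yeast with vehicle-exposed cultures. The strain carries alterations in DNA damage repair.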

Assay [4] is described as follows: NCI Yeast Anticancer Drug Screen. Data for the cln2 rad14 strain (AID 165).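 Further: 0% = growth equal to vehicle treated cultures.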 The note with it: S. cerevisiae cln2 rad14 strain, active compounds read high. Put shortly:
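Relative to vehicle controls, growth inhibition of compound-treated cln2 rad14 yeast was recorded.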

Assay [5] can be described thus: NCI Yeast Anticancer Drug Screen. Data for the bub3 strain (AID 167). The note with it: S. cerevisiae bub3 mutant strain, active compounds read high. In short, it runs like this:
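Growth of a checkpoint-deficient yeast mutant is measured after compound exposure. Values represent inhibition relative to vehicle.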

A short description of assay [6]: NCI Yeast Anticancer Drug Screen. Data for the mlh1 rad18 strain (AID 175). The note with it: S. cerevisiae mlh1 rad18 strain growth inhibition, active compounds read high. In short, it runs like this:
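Test agents were incubated with a yeast strain of defined genotype (DNA damage repair defect). Inhibition of growth was derived by comparison with vehicle-exposed cultures.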

[7] abbreviates: at 5.0 µM (retest, dose inferred, filed as 0.5).
The mark [8] stands for this setting: at 50.0 µM (retest, dose inferred, filed as 5.0).

Compounds without any hit were thinned out: in the full panel of roughly 79,000, 15% have a hit. Values without a mark were called inactive. Calls of active or inactive are those of the source. No stated cut-off is given here; in the data, active means growth inhibition above about 70%; inactive means the rest.

In the case of `CC(=O)CC(C)=NCCN=C(C)CC(C)=O.[Pd]`, the growth inhibition is -6% in assay [1] (setting [7]); 61% in assay [1] (setting [8]); 76% (active) in assay [1] (at 50.0 µM); -1% in assay [2] (setting [7]); 78% (active) in assay [2] (setting [8]); 67.2% in assay [2] (at 50.0 µM). In addition, the growth inhibition is 0% in assay [3] (setting [7]); 96% (active) in assay [3] (setting [8]); 94.3% (active) in assay [3] (at 50.0 µM); -5% in assay [4] (setting [7]); 41% in assay [4] (setting [8]); 53% in assay [4] (at 50.0 µM). Further, the growth inhibition was -1% in assay [5] (setting [7]); 60% in assay [5] (setting [8]); 76.2% (active) in assay [5] (at 50.0 µM); -9% in assay [6] (setting [7]); 74% (active) in assay [6] (setting [8]); 83.7% (active) in assay [6] (at 50.0 µM).

For the compound `C/C(CCn1[nH]c(=O)ccc1=O)=N\NS(=O)(=O)c1ccc(C)cc1`, the growth inhibition in assay [1] (setting [7]) was -3%; in assay [1] (setting [8]) it was -3%; in assay [1] (at 50.0 µM), -4.05%; in assay [2] (setting [7]), 4%; in assay [2] (setting [8]), 15%; in assay [2] (at 50.0 µM), 4.6%. In addition, the growth inhibition was 0% in assay [3] (setting [7]); -11% in assay [3] (setting [8]); 12.6% in assay [3] (at 50.0 µM); 11% in assay [4] (setting [7]); 29% in assay [4] (setting [8]); -6.7% in assay [4] (at 50.0 µM). Besides, the growth inhibition is -1% in assay [5] (setting [7]); 6% in assay [5] (setting [8]); -5.15% in assay [5] (at 50.0 µM); -8% in assay [6] (setting [7]); 11% in assay [6] (setting [8]); -10.3% in assay [6] (at 50.0 µM).

As to `CN(C)CCCN=c1c2ccccc2n(O)c2ccccc12`, the growth inhibition was -8% in assay [1] (setting [7]); -6% in assay [1] (setting [8]); -27.9% in assay [1] (at 50.0 µM); -16% in assay [2] (setting [7]); -19% in assay [2] (setting [8]); -6.95% in assay [2] (at 50.0 µM). The growth inhibition is -16% in assay [3] (setting [7]); -3% in assay [3] (setting [8]); -32.5% in assay [3] (at 50.0 µM); 22% in assay [4] (setting [7]); 20% in assay [4] (setting [8]); 24.7% in assay [4] (at 50.0 µM). The growth inhibition in assay [5] (setting [7]) is -4%; in assay [5] (setting [8]) it was -20%; in assay [5] (at 50.0 µM), -9.35%; in assay [6] (setting [7]) it was -20%; in assay [6] (setting [8]) it was -16%; in assay [6] (at 50.0 µM), 8.3%.

In the case of `COc1cccc2c1C1c3ccccc3Sc3cccc(c31)O2` (configuration not stated), the growth inhibition in assay [1] (setting [7]) was 6%; in assay [1] (setting [8]), 3%; in assay [1] (at 50.0 µM) it was 5.2%; in assay [2] (setting [7]) it was 6%; in assay [2] (setting [8]) it was 3%; in assay [2] (at 50.0 µM), 18.3%. The growth inhibition in assay [3] (setting [7]) was 4%; in assay [3] (setting [8]), 3%; in assay [3] (at 50.0 µM), 19.6%; in assay [4] (setting [7]), 1%; in assay [4] (setting [8]) it was -21%; in assay [4] (at 50.0 µM), 40.2%. Also, the growth inhibition in assay [5] (setting [7]) is -1%; in assay [5] (setting [8]), -2%; in assay [5] (at 50.0 µM) it was 43.9%; in assay [6] (setting [7]), 4%; in assay [6] (setting [8]), 1%; in assay [6] (at 50.0 µM), 21.1%.
